According to ChEMBL document CHEMBL3988442, “University of Dundee, Small-Polar-MMV Screening Library” (2021):
About 13,000 (27%) of roughly 48,000 compounds showed an effect of 50% or more. This is one part of the list.

tested on: Wolbachia pipientis; experiment: Anti-Wolbachia Cell-Based Screen; format: functional; parameters: scale not given: in the data most compounds retested in dose-response had high values; conditions: 5 µM

Compared with Cc1nsc(NC(=O)N2CCN(Cc3ccc(F)cc3)C(=O)C2)n1, O=C(NC1CC1)N1CCc2ccc(=O)n(Cc3ccncc3)c2CC1 is higher in “Percent Effect” value: 3.543% for the first, 23.4% for the second.

Going from Cn1ncnc1-c1ccnc(N2CCC(C(O)c3cccs3)CC2)n1 (stereo not drawn) to O=c1ccc2c(n1Cc1ccncc1)CCN(C1CCOC1)CC2 (stereo not drawn), the “Percent Effect” value rises from -11.63% to 8.67%.

Going from CCC1CN(C(=O)Cc2coc(-c3ccccc3)n2)CCO1 (stereo not drawn) to CN1CCOC(CNC(=O)Cc2coc(-c3ccccc3)n2)C1 (stereo not drawn), the “Percent Effect” value rises from -15.78% to 107.6%.

First: Cc1ccc(-c2nc(CNCC3CN(C)CCO3)co2)cc1 (stereo not drawn)
Second: CN1CCOC(CNCc2coc(-c3ccc(Cl)cc3)n2)C1 (stereo not drawn)
The “Percent Effect” value of the first is higher: 108.3% for the first, 81.44% for the second.

Going from Cc1ccc(-c2nc(CNCC3CN(C)CCO3)co2)c(C)c1 (stereo not drawn) to CN1CCOC(CNCc2coc(-c3ccccc3Cl)n2)C1 (stereo not drawn), the “Percent Effect” value rises from 99.3% to 105.3%.

First: CN(C)CC1CN(Cc2coc(-c3ccccc3Cl)n2)CCO1 (stereo not drawn)
Second: CN1CCOC(CNCc2coc(-c3ccccc3)n2)C1 (stereo not drawn)
The “Percent Effect” value of the first is higher: -0.3444% for the first, -3.46% for the second.

First: CN1CCOC(CNC(=O)Cc2ccccc2F)C1 (stereo not drawn)
Second: CN1CCOC(CNCc2nc(-c3ccoc3)no2)C1 (stereo not drawn)
The “Percent Effect” value of the first is lower: -10.58% for the first, -1.201% for the second.

Compared with CC(C)(C)OC(=O)N1CCCc2ccc(NCc3ncc[nH]3)cc21, CC(C)(C)OC(=O)N1CSC[C@@H]1C(=O)NCc1ccncc1 is lower in “Percent Effect” value: 1.363% for the first, -9.296% for the second.

Compared with Cn1cnnc1CC1CCN(Cc2c(Cl)cncc2Cl)CC1, Cn1cc(CN2CCc3ccc(=O)n(CC4CC4)c3CC2)cn1 is higher in “Percent Effect” value: -0.137% for the first, 115.2% for the second.

Going from COc1ccc(S(=O)(=O)Cc2cc(C)on2)cc1 to COc1ccc2c(c1)C1(CCN(Cc3cnn(C)c3)CC1)N(C)CC2.O=C(O)C(F)(F)F, the “Percent Effect” value falls from 3.84% to 2.583%.

First: O=C(CCn1cncn1)N1CCCC(CO)(CCCc2ccccc2)C1 (stereo not drawn)
Second: CCS(=O)(=O)c1ncc(CN2CCCC2)n1CCc1ccccc1
The “Percent Effect” value of the first is higher: 16.2% for the first, 1.853% for the second.

Going from CN(CCc1ccncc1)C(=O)C1CSCN1C(=O)CC(C)(C)C (stereo not drawn) to CN(CCc1ccncc1)C(=O)C1CSCN1C(=O)C(C)(C)C (stereo not drawn), the “Percent Effect” value falls from 109.1% to -12.64%.

Compared with CN(CC(F)(F)F)C(=O)C1CSCN1C(=O)OC(C)(C)C (stereo not drawn), CN(Cc1ccncc1)C(=O)[C@H]1CSCN1C(=O)OC(C)(C)C is higher in “Percent Effect” value: 6.249% for the first, 103.4% for the second.

Going from CN(CCc1ccncc1)C(=O)C1CSCN1C(=O)C1CCCC1 (stereo not drawn) to CN(C)CCn1c2c(ccc1=O)CCN(Cc1ccncc1)CC2, the “Percent Effect” value rises from -15.81% to 102%.

Going from Nc1nnc(CCNc2ncnc3c2CCN(C(=O)C2CC2)C3)s1 to CC(OCC1CC1)C(=O)N1CCCN(Cc2cnn(C)c2)CC1 (stereo not drawn), the “Percent Effect” value rises from -2.758% to 6.432%.

First: COCCc1nc(CSc2ccncc2)n(C)n1
Second: Cn1cc(CN2CCc3ccc(=O)n(Cc4ccncc4)c3CC2)cn1.O=C(O)C(F)(F)F.O=C(O)C(F)(F)F
The “Percent Effect” value of the first is lower: -10.21% for the first, 104.6% for the second.

With CN(C)C(=O)Cn1c2c(ccc1=O)CCN(Cc1cnn(C)c1)CC2.O=C(O)C(F)(F)F the “Percent Effect” value was 120.2%.
